Results as given in PMC5913336, “True equilibrium measurement of transcription factor-DNA binding affinities using automated polarization microscopy”.

target: Cic (Drosophila melanogaster, UniProt Q9U1H0 483-565); assay: FP; 33 mM phosphate pH 7.0, 90 mM NaCl, 0.01% Tween 20, 0.1 mM DTT, 0.5% agarose; room temperature; settings: tags: N-GST (pGEX-6P-1, kept); dsDNA, one strand shown

Sequence	binding signal	Kd [nM]
CGATGAATGGGGT	2.02 Kd / Kd of best base at the position	–
CGTTGAATGAGGT	2.2 Kd / Kd of best base at the position	–
CGTTGAATAGGGT	6.64 Kd / Kd of best base at the position	–
CGTTAAATGGGGT	3.06 Kd / Kd of best base at the position	–
AGTTGAATGGGGT	1.69 Kd / Kd of best base at the position	–
GGTTGAATGGGGT	1.41 Kd / Kd of best base at the position	–
CGTTGAATGGGAT	1.93 Kd / Kd of best base at the position	–
CTTTGAATGGGGT	1.85 Kd / Kd of best base at the position	–
CGTTGAAAGGGGT	8.64 Kd / Kd of best base at the position	–
CGTTGAATGGGGT	–	~34.1
CGTTGCATGGGGT	17.1 Kd / Kd of best base at the position	–
CGTTGAATGTGGT	4.08 Kd / Kd of best base at the position	–
CGTTTAATGGGGT	4.43 Kd / Kd of best base at the position	–
CGTTGAATGGCGT	2 Kd / Kd of best base at the position	–
CGTTGAATGGGCT	1.86 Kd / Kd of best base at the position	–
CGTTGAATGGAGT	1.79 Kd / Kd of best base at the position	–
CGCTGAATGGGGT	3.22 Kd / Kd of best base at the position	–
CGTTGTATGGGGT	5.33 Kd / Kd of best base at the position	–
TGTTGAATGGGGT	1.66 Kd / Kd of best base at the position	–
CATTGAATGGGGT	1.53 Kd / Kd of best base at the position	–

Sequence	binding signal	Kd [nM]
CGTTGAATGCGGT	7.69 Kd / Kd of best base at the position	–
CGTTGAATGGGGC	2.65 Kd / Kd of best base at the position	–
CCTTGAATGGGGT	1.89 Kd / Kd of best base at the position	–
CGTTCAATGGGGT	1.93 Kd / Kd of best base at the position	–
CGTTGAATGGTGT	2.29 Kd / Kd of best base at the position	–
CGTAGAATGGGGT	5.55 Kd / Kd of best base at the position	–
CGTTGATTGGGGT	8.11 Kd / Kd of best base at the position	–
CGTTGGATGGGGT	20.4 Kd / Kd of best base at the position	–
CGTCGAATGGGGT	12.4 Kd / Kd of best base at the position	–
CGTTGAATGGGGG	2.15 Kd / Kd of best base at the position	–
CGTTGAGTGGGGT	7.68 Kd / Kd of best base at the position	–
CGTTGAATGGGGA	2.36 Kd / Kd of best base at the position	–
CGTTGAAGGGGGT	11.1 Kd / Kd of best base at the position	–
CGTTGAATTGGGT	6.71 Kd / Kd of best base at the position	–
CGTTGAATGGGTT	1.85 Kd / Kd of best base at the position	–
CGTTGAATCGGGT	7.88 Kd / Kd of best base at the position	–
CGTTGAACGGGGT	10.1 Kd / Kd of best base at the position	–
CGGTGAATGGGGT	2.27 Kd / Kd of best base at the position	–
CGTTGACTGGGGT	3.64 Kd / Kd of best base at the position	–
